High-throughput results from PubChem BioAssay.
In the library only some 7.1% were active in any assay of this set; here they are far more common.
ELG1 genotoxic: inducers of genotoxicity in HEK293T ELG1-luciferase cells; HEK293T ELG1-luciferase reporter, luminescence, 16 h; Potency, µM (titrated, usually from 46 µM), inactives show at the highest dose activity change, positive = activation, most hits filed as activators; 1.3% of 330,000 active; AID 504466; note: % of control where 0% means no effect; nearly all actives have a fitted effect of over 60% in size
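Screening used a luciferase reporter fused to human ELG1 in HEK293T cells. Luminescence was read on a CCD plate imager after 16 hr exposure and 30 min ONE-Glo incubation.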
A-T KAP1 phos: potential ataxia-telangiectasia treatments restoring KAP-1 phosphorylation | 0.19% of 320,000 active | AID 485349 | Potency, µM (doses to about 57.5 µM), for the others: at the top dose activation, usual class: activators | F2112 A-T fibroblasts, KAP-1 phosphorylation AlphaLISA; neocarzinostatin DNA damage 30 min before lysis; note: % of control where 0% means no effect; nearly all actives have a fitted effect of over 45% in size
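ATM-like activity read as KAP-1 phosphorylation via AlphaLISA donor/acceptor antibody pairs after lysis and 6 hr at 25C. Cells were ATM-null patient fibroblasts (F2112, hTERT), dosed 60 min, then exposed to the DSB inducer NCS for 30 min.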
MCF10A rereplic: DNA re-replication induction in MCF 10a cells. MCF 10A DNA re-replication, Hoechst nuclear intensity, 48 h. Potency, µM (highest dose often 46.1 µM), for the others: at the top dose activity, positive = re-replication, actives largely listed as activators. 2.9% of 350,000 active; note: % of control where 0% means no effect; nearly all actives have a fitted effect of over 50% in size
ELG1 DNA repair: inhibitors of ELG1-dependent DNA repair in HEK293T cells; HEK293T ELG1-luciferase reporter, luminescence, 16 h; DNA damage induced by 5-fluorouridine; Potency, µM (series often up to 46.1 µM), without a hit: top-dose activity change, negative = inhibition, hits mostly inhibitors; 2.3% of 330,000 active; note: % is set by controls: 0 for no effect and ±100 for the full control effect; nearly all actives have a fitted effect of over 55% in size
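Overnight (16 hr) co-exposure of 2,000 cells/well to 5-fluorouridine and compound at 37 °C preceded detection. Luciferase was quantified via ONE-Glo luminescence; loss of signal denotes inhibition.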
SW480 rereplic: induces DNA re-replication in SW480 colon adenocarcinoma cells. Potency, µM (titrated, usually from 46.1 µM), inactives show at the top dose re-replication activation, usual class: activators. 1.8% of 340,000 active. SW480 DNA re-replication, Hoechst DNA content imaging, 48 h. AID 624297; note: % of control where 0% means no effect; nearly all actives have a fitted effect of over 55% in size
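Treated cells incubate 48 hr (37 C, 5% CO2), are stained 40 min with Hoechst, and nuclear fluorescence is enumerated; a rise in nuclei with high DNA signal marks re-replication.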
p53 reactivator: restores transcriptional activity of mutant p53; H1299 p53-A138V BP100-luciferase reporter, luminescence, 24 h; Potency, µM (doses to about 92.2 µM), without a hit: at the top dose activity change, positive = activation, actives largely listed as activators; 0.063% of 320,000 active; note: % of control where 0% means no effect; nearly all actives have a fitted effect of over 45% in size
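p53-null H1299 cells stably carrying temperature-sensitive p53-A138V and a BP100-luciferase reporter were pinned with compounds (4-point, 1:5 series) and held 24 hrs at 37 deg C. Luminescence was read 10 min after detection reagent.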
An asterisk follows results filed as active; ? = inconclusive; . = no result shown; [ ] = dose if it differs, or a comment. Calls come from the whole dose curve; as a rule, active = well fitted curve in the direction sought with a large enough effect; inconclusive = small, poorly fitted or top-dose-only effect, or another doubt; inactive = no such curve, though single readings can be large; an effect the other way counts as inactive or inconclusive. Potency is the fitted concentration of half-maximal effect.

SMILES	ELG1 genotoxic	A-T KAP1 phos	MCF10A rereplic	ELG1 DNA repair	SW480 rereplic	p53 reactivator
COC(=O)c1c(C(=O)OC)c2cc(C(=O)c3ccccc3)ccn2c1Cl	-1%	28%	?	26µM*	-1%	-15%
COc1cc(/C=C/[N+](=O)[O-])ccc1OCc1cccc(C(=O)O)c1	?	5%	10µM*	?	?	-12%
CC(C)c1ccc(NC(=O)C2CCN(c3ncnc4c3nc3n4CCCCC3)CC2)cc1	12%	6%	16µM*	?	?	-1%
COc1ccccc1OCCn1cc(/C=N/NC(N)=S)c2ccccc21	-9%	1%	13%	18µM*	-1%	-2%
Cc1cccc(N/C(N)=N/c2nc(CSc3ccc(Cl)cc3)cc(=O)[nH]2)c1	17%	-7%	3.7µM*	?	?	0%
CCCC(C)C(=O)Nc1nnc(CCc2ccccc2)s1 (stereo not given)	-3%	-4%	-3%	-1%	9%	.
O=C(Nc1ncc(Cc2ccc(C(F)(F)F)cc2)s1)c1ccc(-c2cccc([N+](=O)[O-])c2)o1	-3%	2%	?	21µM*	.	-4%
Cc1ccc(C(=O)Nc2ccccc2N2CCCC2)s1	-3%	-7%	3%	6%	?	3%
O=C(CSc1ncn[nH]1)NCc1ccccc1Cl	0%	2%	3%	?	-11%	9%
COc1ccc(-c2[nH]ncc2CN(C)CCN2CCOCC2)cc1F	4%	-12%	16%	9%	4%	-2%
COc1ccc(-c2sc3ccccc3c2C#Cc2cncn2C)cc1	-1%	32µM*	?	?	6%	-3%
CCCCCOc1ccc(C(O)C(CN2CCOCC2)c2ccccc2)cc1 (stereo not given)	-1%	-6%	?	-21%	0%	6%
Cc1ccc(C(=O)c2cn(Cc3ccc(Cl)cc3)c3nc(C)ccc3c2=O)cc1	.	3%	.	.	.	.
CCCc1cc(=O)[nH]c2nnc(SCC(=O)Nc3cccc(NC(C)=O)c3)n12	2%	-18%	?	8%	?	1%
O=C(COC(=O)CNC(=O)c1ccc([N+](=O)[O-])o1)Nc1ncc(Cl)cc1Cl	-3%	35µM*	?	1%	-3%	-24%
O=c1c2ccc([N+](=O)[O-])cc2ncn1CCOc1cccc(Br)c1	-13%	2%	11%	18µM*	-3%	-1%
C(=N\Nc1ccc2nncn2n1)/c1ccccn1	?	-4%	-23%	5.8µM*	?	21%
COc1cccc(-c2ccc3ncnc(NCc4cccc(F)c4)c3c2)c1	.	-11%	.	.	.	.
CC(C)N(C(=O)[C@H]1C[C@H](CC(=O)NCCCn2ccnc2)C(=O)N2CCc3c([nH]c4cc(CCC(=O)N(C)C)ccc34)[C@]12C)C(C)C	-1%	-1%	-2%	28%	0%	-1%
N#CC(C#N)=C1C=CC=CN1/C(=C\c1ccccc1Cl)C(=O)c1ccccc1	-22%	?	6.5µM*	?	9.2µM*	-20%
CCOC(=O)c1[nH]c(=S)[nH]c1C	.	.	-1%	.	0%	.
CC(OC(=O)Nc1ccccc1)C(=O)OC1CCCCC1 (stereo not given)	.	.	-1%	.	3%	.
CCCN1C(=O)S/C(=C\c2ccc(N3CCOCC3)o2)C1=O	?	-13%	16µM*	?	3.7µM*	-4%
O=C(c1cc(-c2ccc(Br)cc2)on1)N1CCCCCC1	16µM*	9%	-13%	?	-24%	?
COc1cccc2cc(-c3nc4ccccc4o3)c(=O)oc12	21µM*	3%	0%	?	2%	?
SMILES	ELG1 genotoxic	A-T KAP1 phos	MCF10A rereplic	ELG1 DNA repair	SW480 rereplic	p53 reactivator
COc1ccc(NC(=O)c2cc(OC)c(OC)c(OC)c2)cc1S(=O)(=O)N1CCCCC1	6%	6%	3%	-14%	2%	-5%
Cc1cc(C)c(C)c(C(=O)COC(=O)CNC(=O)CNC(=O)c2ccco2)c1C	3%	0%	-4%	-10%	-16%	4%
Cc1cc(C)n(CC(=O)NNC(=O)CC(C)c2ccccc2)n1 (stereo not given)	0%	2%	11%	?	0%	?
O=C(c1ccc(CN2CCc3ccccc3C2)cc1)N1CCN(c2ccc(F)cc2)CC1	.	.	7.3µM*	.	-10%	.
Cc1c(Cc2ccc3c(c2)OCO3)sc(NC(=O)c2ccccc2)c1C(N)=O	1%	9%	13µM*	?	9%	8%
CN1CCc2c(OCc3ccc(F)cc3)cccc2C1=O	-2%	-1%	-8%	10%	-5%	-3%
O=S(=O)(NCC1CN(S(=O)(=O)c2c(F)cccc2F)C1)c1ccc2c(c1)OCCO2	-3%	-5%	-10%	1%	8%	-5%
CCN(CC)C1CCN(Cc2cn[nH]c2-c2ccc(OC)c(F)c2)C1 (stereo not given)	2%	3%	2%	-15%	4.1µM*	1%
CC(C)(C)c1ccc(CN2N=C(/C=C/c3ccccc3)CCC2=O)cc1	-4%	1%	21µM*	-1%	?	11%
O=C(c1ccc(Cn2c(=S)[nH]c3ccc(N4CCOCC4)cc3c2=O)cc1)N1CCN(c2ccc(F)cc2)CC1	0%	1%	4.6µM*	?	12%	8%
COCCCn1c(SCC(=O)NC2CCCC2)nnc1-c1cccs1	-4%	2%	1%	-2%	0%	3%
Cc1ccc(NC(=O)NC2CCCCC2)cc1Cl	3.7µM*	-6%	1%	?	1%	.
O=C(/C=C/c1cn(-c2ccccc2)nc1-c1cccnc1)N1CCCCC1	-4%	-23%	-2%	-28%	1%	-2%
N#CC(=C1CCCC1)c1nc(-c2ccccc2O)cs1	3.7µM*	2%	?	?	29%	?
COc1cccc(C2CN(c3ccc(F)cc3F)N=C2c2cccs2)c1OC (stereo not given)	-3%	28µM*	?	?	4.1µM*	-8%
COc1ccc(NC(=O)CSc2nnc(-c3cccnc3)o2)c(OC)c1	-6%	2%	-5%	10%	-3%	5%
C/C(=N\NC(=O)c1ccccc1O)C1CC1	22%	-6%	2%	?	16µM*	28%
CCc1ccc(/C=N/Nc2ncnc3nc[nH]c23)cc1	7.3µM*	-1%	24%	?	16%	?
Cn1cncc1C#Cc1c(-c2ccc(S(C)(=O)=O)cc2)sc2ccccc12	-1%	3%	?	?	0.73µM*	7%
